DRD3 agonist – activates the human D3 dopamine receptor | max activation, % | P35462 | actives 0.58% (n = 410,000) | D3R DiscoveRx beta-arrestin cells, luminescence, 90 min; in the data active = max activation above about 30%
Target sequence (P35462 whole entry, looked up): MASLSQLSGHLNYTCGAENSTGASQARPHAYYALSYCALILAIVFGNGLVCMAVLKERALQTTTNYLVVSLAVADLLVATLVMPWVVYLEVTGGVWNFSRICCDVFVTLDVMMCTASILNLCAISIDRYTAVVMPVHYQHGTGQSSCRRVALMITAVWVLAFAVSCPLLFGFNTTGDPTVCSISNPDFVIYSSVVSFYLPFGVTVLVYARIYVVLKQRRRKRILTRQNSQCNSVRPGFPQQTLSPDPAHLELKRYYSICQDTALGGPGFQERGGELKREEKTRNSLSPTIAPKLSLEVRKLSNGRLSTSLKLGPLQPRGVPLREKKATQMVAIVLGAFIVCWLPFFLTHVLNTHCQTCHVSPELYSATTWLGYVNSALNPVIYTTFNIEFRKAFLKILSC
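Cells at 1500/well, incubated overnight, then treated with pinned compounds (dopamine as control) for 90 min at 37 degrees C. DiscoveRx reagent added for 30 - 60 minutes at room temperature; luminescence read.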
DT40 TDP1 CPT – growth inhibition of DT40 Tdp1-/-;hTDP1 cells with camptothecin (screen for TDP1 inhibitors); chicken DT40 Tdp1-/-;hTDP1 cells + 20 nM CPT, ATP luminescence, 48 h; Potency, µM (highest dose often 46.2 µM), most hits filed as inhibitors; actives 12% (n = 420,000); AID 686979; note: nearly all actives have a fitted effect of over 55% in size
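Cell growth measured by CellTiter-Glo luminescence after a minimum 48 h, 37 C compound exposure with 20 nM CPT in Tdp1-knockout DT40 cells stably expressing hTDP1, seeded 400/well; qHTS titration format.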
ClpP mod – qHTS Assay for Activators of ClpP; purified B. subtilis ClpP, FRET peptide cleavage, 20 min; actives 1.9% (n = 340,000); ATP-dependent Clp protease proteolytic subunit (Bacillus subtilis (strain 168)), P80244; AID 651965, 2013; Potency, µM (top dose mostly 57.5 µM); active = well fitted falling curve with a large enough effect; inconclusive = small, poorly fitted or top-dose-only effect; inactive = no such curve, though single readings can be large or run the other way; note: the source files actives as falling curves though it sought activators and does not explain the sign; nearly all actives have a fitted effect of over 65% in size
Target sequence (P80244 whole entry, looked up): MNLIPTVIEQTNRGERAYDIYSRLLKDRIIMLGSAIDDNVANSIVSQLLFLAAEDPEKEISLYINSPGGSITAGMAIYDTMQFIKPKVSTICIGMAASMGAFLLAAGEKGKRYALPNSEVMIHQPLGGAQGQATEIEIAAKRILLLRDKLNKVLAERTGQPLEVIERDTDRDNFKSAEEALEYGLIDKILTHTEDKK
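Purified B. subtilis ClpP, 10 microg/mL final in Tris/HCl pH8 with KCl, BSA, glycerol and Tween-20, cleaved an Abz/nitrotyrosine-quenched decapeptide. Fluorescence (ex 320, em 430) was read at 0 and 20 min at room temperature. Delta was normalized to 5.8 microM ADEP and DMSO/no-enzyme controls.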
TDP1 cell noCPT – qHTS for Inhibitors of human tyrosyl-DNA phosphodiesterase 1 (TDP1): qHTS in cells in absence of CPT | DT40 Tdp1-/- hTDP1 cells, no CPT, ATP luminescence, 48 h | Potency, µM (series often up to 46.2 µM), usual class: inhibitors | actives 15% (n = 420,000) | AID 686978, 2013; note: nearly all actives have a fitted effect of over 55% in size
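A cellular qHTS used chicken DT40 cells lacking endogenous Tdp1 but carrying stably transfected human TDP1. Compounds were applied without camptothecin, and cell growth kinetics were judged by ATP-dependent luminescence after ≥48 hr.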
DRD3 antagonist – antagonists of human D3 dopamine receptor; P35462; D3R cells, DiscoveRx beta-arrestin luminescence, antagonist mode; stronger effect = lower value; max response, negative = inhibition, %; actives 2.5% (n = 360,000); in the data active = max response below about -50%; inconclusive = no clear call, values can overlap the other calls
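Cells plated overnight at 1500 cells/well, then exposed to library compounds with dopamine controls for 90 minutes at 37 degrees C. DiscoveRx reagent added for 30–60 minutes at room temperature; luminescence read, quantitative HTS format.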
IL1B secr inh – inflammasome signaling inhibition, IL-1 beta readout. activity change, % at 57.5 µM. THP-1 LPS/ATP IL-1B secretion, AlphaLISA, 16 h; stronger effect = lower value. actives 4.7% (n = 360,000). AID 743279; in the data active = activity change below about -50%; inconclusive = mostly about -30% to -49%
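THP-1 cells pretreated 1 hr with compounds (up to 57.5 uM final), then stimulated with LPS (250 ng/mL final) plus ATP (1.25 mM final); secreted IL-1B measured by AlphaLISA after 16 hr, decreased signal indicating inhibition.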
Numbers stand for hits; - = inactive; ? = inconclusive; . = no result given; ! = repeats disagree. In the library only some 21% were active in any assay of this set; here they are far more common. Unless noted, calls come from the whole dose curve; as a rule, active = well fitted inhibition curve with a large enough effect; inconclusive = small, poorly fitted or top-dose-only effect; inactive = flat fitted curve, though single readings scatter.

SMILES	DRD3 agonist	DT40 TDP1 CPT	ClpP mod	TDP1 cell noCPT	DRD3 antagonist	IL1B secr inh
CCOc1ccccc1CN1CCN(C2CCSCC2)CC1CCO (stereo unspecified)	-	-	.	-	-	-
COc1cccc(NC(=O)C2CCN(S(=O)(=O)c3ccc4c(c3)CC(C)N4C(C)=O)CC2)c1 (stereo unspecified)	-	15µM	-	?	-	-
N=c1c(C(=O)NC2CCCC2)cc2c(=O)n3ccccc3nc2n1C1CCCC1	-	?	3.2µM	?	-	-
Cc1ccc(OCC(=O)N/N=C/c2c[nH]c3ccccc23)c([N+](=O)[O-])c1	-	-	-	?	-	-
COc1ccc(N/C(=N\c2nc(C)cc(C)n2)NC(C)=O)cc1OC	-	-	-	?	-	-
COc1cccc(CNC(=O)c2ccc(-n3c(C)cc4c3CCC(C)C4)cc2)c1 (stereo unspecified)	-	?	-	?	.	.
CC1=C(C(=O)N(C(C)C)C(C)C)CC(CC(=O)NCCCN(C)C)C(=O)N1Cc1ccc(C(C)(C)C)cc1 (stereo unspecified)	-	?	-	?	-	-
O=C(/C=C/c1cccs1)c1ccc(Br)cc1	-	?	-	?	-	?
CCOC(=O)N1CCC(NC(=O)c2ccc3c(c2)N(Cc2ccc(C)cc2)CCS3)CC1	-	20.6µM	-	20.6µM	-	-
COC(=O)c1ccc2nc(-c3ccc(C)cc3)c(CC3CCCCC3)n2c1	-	21µM	-	16µM	-	-
C=CCNC(=S)Nc1ccc2nsnc2c1	-	-	28µM	-	-	-
CCOc1ccc(CCNC(=O)c2nnc(Cc3ccc(Cl)cc3Cl)o2)cc1OCC	-	-	-	-	.	.
COc1ccccc1CNC(=O)c1cccc(S(=O)(=O)N2CCCC2)c1	-	-	-	-	-	-
C=CCn1c(SC(F)F)nc2scc(-c3ccco3)c2c1=O	-	-	.	-	-	?
Cc1ccc(C(=O)N(CC(=O)NC2CCCC2)c2cccc(F)c2)s1	-	-	-	-	-	-80
O=C(/C=C/c1cccc([N+](=O)[O-])c1)c1cccs1	-	3.7µM	.	2.3µM	-58	-88
Fc1ccc(/C=N/NC(=S)Nc2cccnc2)cc1F	-	?	-	?	-	-
CC1CC(C)CN(C(=O)CCn2c(=O)oc3ccccc32)C1 (stereo unspecified)	-	-	-	-	-	-
Cc1ccccc1Cn1c(=O)n(CCc2ccccc2)c(=O)c2sc3ccccc3c21	-	-	-	-	.	.
c1ccc(-c2ccc(OCCCNC3CCCC3)cc2)cc1	-	15µM	.	?	-	.
Cc1noc(C)c1COC(=O)c1cc(C)n(-c2ccccc2)c1C	-	?	-	20.6µM	-	?
O=C(NCCCN1CCN(c2cccc(Cl)c2)CC1)c1sc2ncccc2c1-n1cccc1	-	?	-	23µM	.	.
COc1cc(CNc2ccc(O)cc2)cc(Br)c1OCc1ccccc1	-	?	-	?	-	-
O=C(c1cccc(Cl)c1)N1CCC2CC1c1cc(N3CCOCC3)ccc12 (stereo unspecified)	-	?	-	?	-	-
Clc1ccc(/C=N/Nc2nnc(-c3ncc[nH]3)c3ccccc23)cc1	-	?	-	20.6µM	-	-
SMILES	DRD3 agonist	DT40 TDP1 CPT	ClpP mod	TDP1 cell noCPT	DRD3 antagonist	IL1B secr inh
Cc1ccc(CCNC(=O)c2ccc(CS(=O)(=O)Cc3ccccc3F)o2)cc1	-	?	-	16µM	-	-
Cc1ccc2c(=O)n3c(nc2c1)C(Cc1ccccc1)NC(=O)c1cc2ccccc2cc1-3 (stereo unspecified)	-	?	?	?	-	-
C=CCOC(=O)C1=C(C)NC(SCC(=O)N(CC)CC)=C(C#N)C1c1ccccc1 (stereo unspecified)	-	20.6µM	-	20.6µM	-	-51.5
O=C(NCC(c1ccco1)N1CCc2ccccc2C1)C(=O)Nc1ccccc1 (stereo unspecified)	-	?	-	?	-90	-
COc1ccc(NC(=O)CSc2nnc(Cc3ccc(C)cc3)c(=O)n2N)cc1OC	-	-	-	-	-	-
CC(=O)Nc1cccc(/C(C)=N/NC(=S)NC(C)C)c1	-	3.7µM	-	4.6µM	-	-
CCOC(=O)c1ccc(NC(=O)C(Cc2ccccc2)N2Cc3ccccc3C2=O)cc1 (stereo unspecified)	-	?	-	?	.	.
COc1ccc(C2NC(=O)NC(C)=C2C(=O)OC2CCCC(C)C2)cc1 (stereo unspecified)	-	?	-	?	-	?
CCN1C(=O)/C(=C/c2nc3ccccc3c(=O)n2-c2ccc(C)cc2)c2ccccc21	-	23.1µM	-	18.4µM	-	.
O=C(c1c(F)cccc1F)N(C1CCCCC1)C1CCCCC1	-	?	-	18µM	-	-
CCOC(=O)c1c2ccccc2[n+]([O-])n1[C@@H](C)C(N)=O	-	21µM	-	-	-	-
Cc1[nH]n(-c2ccc([N+](=O)[O-])cc2)c(=O)c1C=NCCc1ccc(S(N)(=O)=O)cc1	-	?	.	?	-	-
COc1ccc(C(=O)c2cn(CC(=O)Nc3ccc4c(c3)OCCO4)c3ccc(OC)cc3c2=O)cc1	-	20.6µM	-	?	.	.
Cc1ccc(/C=C/C(=O)CCC(=O)O)cc1	-	-	.	-	-	-
CN(C)C(CNC(=O)CCc1nc2sc3c(c2c(=O)[nH]1)CCCC3)c1ccccc1 (stereo unspecified)	-	?	28.2µM	?	-	-
COc1ccc(S(=O)(=O)N2CCCCC2)cc1NC(=O)Cc1c[nH]c2ccccc12	-	?	-	15µM	-	-
COc1cccc(N(C(=O)c2nc3nccc(C)n3n2)c2nc3ccccc3s2)c1	-	?	.	?	-	-91.6
CCOc1ccc(-n2c(Cc3ccccc3)nnc2SCc2nc(-c3cccs3)no2)cc1	-	?	-	?	.	.
Cc1csc(NC(=O)c2ccc(COc3ccccc3)o2)n1	-	?	.	-	-	-
